Data published in PubChem BioAssay AID652067 (The Scripps Research Institute Molecular Screening Center, 2013).
Among all 370,000 compounds or so, about 5,400 (1.5%) were called active.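 The calls were made as follows: active = activation above the mean of all tested compounds plus 3 SD (cut at about 5.5% in these data); inactive = the rest.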 What follows is part of a selection rich in actives, with near analogues and random picks from the rest.

System: DAF-12 nuclear receptor (Haemonchus contortus)
Test: H. contortus DAF-12 nuclear receptor activators, primary screen, cell-based, luminescence, HEK293, lit1-tk-luc reporter (AID 652067);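 also: 100% = response to 3 µM Δ7-dafachronic acid high control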
Details: HEK293 hcDAF-12 lit1-tk-luc reporter, at 6.8 µM, hits give high values, 0% DMSO, 100% Δ7-dafachronic acid

SMILES	activation
Cc1nc2ccc(NC(=O)C(F)(F)F)cc2o1	0.11% (inactive)
COc1cccc(/C=C/C(=O)Nc2ccc3c(c2)OCCO3)c1	3.26% (inactive)
CCOC(=O)C1CCN(C(=O)CSc2cc(=O)n(C)c3ccccc23)CC1	5.88% (active)
CC(=O)C1=C(C)N(Cc2ccccc2)C(=S)NC1c1cccc(Br)c1 (centres undefined)	1.52% (inactive)
O=C(Nc1ccc2c(c1)OCCO2)C1c2ccccc2OCC(=O)N1Cc1ccccn1 (centres undefined)	2.69% (inactive)
O=C(NCc1ccccc1)[C@H]1CCCN1C(=O)[C@H]1CCCN1C(=O)N1CCOCC1	0.81% (inactive)
CCOC(=O)c1cc2n(c1N)-c1ccccc1C2=O	6.53% (active)
COc1ccc2cc(CCl)c(Cl)nc2c1	-0.92% (inactive)
COc1ccc(OCc2cc(C(=O)NCC3(C)COC3)no2)c(Cl)c1	1.3% (inactive)
CC(NCc1ccco1)C(=O)N1CCCCC1 (centres undefined)	0.18% (inactive)
CC(CC(=O)Nc1ccccc1)n1ccnc1 (centres undefined)	5.72% (active)
C=CCn1c(=NC(=O)c2ccc(S(=O)(=O)N3CCCC3)cc2)sc2cc(NC(C)=O)ccc21	-1.46% (inactive)
Cc1ccc(CN2CCCCC(NC(=O)C3CCCCC3)C2=O)cc1 (centres undefined)	-1.6% (inactive)
CSCC[C@H](NC(=O)OC(C)(C)C)C(=O)N/N=C/c1cc2ccc(C)cc2nc1Cl	-0.35% (inactive)
Cc1ccccc1Nc1nnc(SCC(=O)c2cc3ccccc3o2)s1	7.93% (active)
O=C(CSc1nnc(-c2ccccc2)n1Cc1ccco1)Nc1ccccc1-c1ccccc1	-2.62% (inactive)
Cc1ccccc1NC(=O)C1CCN(c2ncccn2)CC1	0.03% (inactive)
C=CC[C@]12C[C@@]3(O[C@H](c4ccc(C(F)(F)F)cc4)N=C3C[C@H](c3ccc(OC)cc3)[C@H]1C)N(C1CCN(Cc3ccccc3)CC1)C2=O	1.02% (inactive)
C=CCN1C(=O)[C@@H](CC(=O)N2CCN(C(=O)OCC)CC2)[C@]2(C(=O)OCC)CCCCC/C=C/12	0.11% (inactive)
C[C@H]1[C@H](NC(=O)c2cccc(N(C)C)c2)CC[C@@]23CCCN2C(=O)CCC[C@@H]13	-1.72% (inactive)
O=C(CSc1nc2ccccc2n1Cc1ccccc1Cl)N/N=C\c1c[nH]c2ccccc12	1.72% (inactive)
COc1ccccc1S(=O)(=O)c1c(C)cc(C)[nH]c1=O	0.35% (inactive)
Cc1ccccc1CN1CCCCC(NC(=O)Nc2ccccc2F)C1=O (centres undefined)	-3.94% (inactive)

SMILES	activation
Cc1ccc(-n2nc(N)c3c(=O)oc(N(C)C)nc32)cc1	0.85% (inactive)
Cc1nc(N=C(N)N)nc2c(C)cccc12	5.96% (active)
O=C(CSCc1ccccc1)N1CCc2ccccc21	6.78% (active)
O=C(Nc1ccccc1)Nc1nnc(COc2ccccc2F)s1	-0.12% (inactive)
O=C(Nc1cccc2cccnc12)c1cccc(Cl)c1	5.97% (active)
O=C(NCCc1cccc(F)c1)C1CCCN(c2nc3ccccc3s2)C1 (centres undefined)	-1.62% (inactive)
O=C(O)CC(CC(=O)N1CCOCC1)c1ccccc1 (centres undefined)	-2.07% (inactive)
CCCCCCCCN1C(=O)[C@@H](CC(=O)NCc2ccc(C)o2)C[C@@]2(C(=O)OC)C1=C[C@H](C(C)(C)C)O[C@@H]2C	0.67% (inactive)
CC(=O)N1CCCN(C2=Nc3ccccc3Sc3ccccc32)CC1	-0.4% (inactive)
C=CCN1C(=O)[C@@H](CC(=O)NCC2CCCCC2)[C@]2(C(=O)OC)CCCCC=C12	-1.65% (inactive)
O=C(COC(=O)CCc1nc2ccccc2c(=O)[nH]1)Nc1ccc(N2CCOCC2)cc1	-1.31% (inactive)
O=C(NC1CCCCN(Cc2cccc(C(F)(F)F)c2)C1=O)c1ccccc1I (centres undefined)	-2.6% (inactive)
O=C(NCCC1=CCCCC1)C1CCN(S(=O)(=O)c2ccc(Cl)s2)CC1	-1.29% (inactive)
CCOCCCNC(=O)C(NC(=O)CNC(=O)c1ccccc1)c1ccc(OC)cc1 (centres undefined)	1.22% (inactive)
COc1ccc(-c2ccc3c(n2)CCCN3S(=O)(=O)c2ccc(C)cc2)cc1	-0.08% (inactive)
Cc1cc(C)n2ncc(C(=O)Nc3ccc4c(c3)OCCO4)c2n1	-0.67% (inactive)
O=C(COC(=O)/C(=C/c1cccs1)c1cccs1)NCc1ccccc1Cl	-2.32% (inactive)
COc1ccccc1CCNC(=O)C1CCN(c2nc(C)cc(C)n2)CC1	-0.5% (inactive)
CN1[C@H](Cc2ccccc2)COc2cccc(N3CCSCC3)c2S1(=O)=O	3.54% (inactive)
CCOC(=O)/C=C/CN(C(=O)OC(C)(C)C)S(=O)(=O)N1CC=CC1	-0.7% (inactive)
CC(C)c1ccc(C=NNc2ccc([N+](=O)[O-])cn2)cc1	9.24% (active)
CCCC1CCC2(CCCN2CCOC(=O)NCc2ccccc2)CC1 (centres undefined)	-0.18% (inactive)
Cc1ccsc1C(=O)N/N=C/c1ccc([N+](=O)[O-])cc1	6.15% (active)

SMILES	activation
Nc1ccc2[nH]c(=S)sc2c1	7.75% (active)
Cc1ccc(/C=N/NC(=O)c2sccc2OCc2ccc(F)cc2)cc1	0.06% (inactive)
CCOC(=O)N1CCN(C(=O)C[C@H]2C[C@@]3(C(=O)OC)C(=C[C@H](C4CCCC4)O[C@@H]3C)N(Cc3ccccc3)C2=O)CC1	-0.64% (inactive)
CC(C)c1ccc(Nc2nnc(SCC(=O)c3nnc(-c4ccccc4)o3)s2)cc1	6.6% (active)
Cc1c(C=O)c2ccccc2n1CCOc1ccccc1	-3.86% (inactive)
Cc1c(C=O)c2ccccc2n1CC(=O)O	9.3% (active)
CC(C)N1CCCCC(NC(=O)C(C)(C)C)C1=O (centres undefined)	-1.93% (inactive)
COc1ccc(C(=O)C[n+]2ccc(N)c(C)c2C)cc1	-1.41% (inactive)
CCOC(=O)c1ccccc1NC(=O)COC(=O)CCC(=O)N1CCOCC1	-0.53% (inactive)
Cc1ccc(N)cc1CN1CCN(c2ncc(Cc3ccccc3)cn2)CC1	-1.34% (inactive)
CCc1c(C)nc2c(OC)cccc2c1Cl	-0.4% (inactive)
Cc1ccccc1CN1CCCCC(NC(=O)c2cccc(C#N)c2)C1=O (centres undefined)	-2.63% (inactive)
COc1cc(OC)cc(-c2cc3ccc(F)cc3cn2)c1	3.13% (inactive)
COc1ccc(CNS(=O)(=O)c2cc(Br)ccc2Br)cc1	-0.97% (inactive)
CCCCCCCCN1C(=O)[C@@H](CC(=O)NCc2ccccc2)C[C@@]2(C(=O)OC)C1=C[C@H](C(C)(C)C)O[C@@H]2C	1.65% (inactive)
COc1ccc(CSc2nnc(SCC(=O)Nc3ccccc3C(F)(F)F)s2)cc1	-0.61% (inactive)
COC(=O)c1ccc(CNC(=O)c2ccc3oc(C(C)C)nc3c2)cc1	0.43% (inactive)
CC1CCCCC1NC(=O)/C(C#N)=C/C=C/c1ccccc1[N+](=O)[O-] (centres undefined)	-0.31% (inactive)
O=C1CCCCN1CCCC(=O)N1CCCC(Nc2ccc(F)cc2)C1 (centres undefined)	-0.38% (inactive)
CCOC(=O)c1ccc(-c2ccc3ncnc(N(C)Cc4sccc4C)c3c2)o1	0.56% (inactive)
CCCCN(C)C(=O)C1CCN(Cc2ccccn2)CC1	-1.01% (inactive)
Cc1ccc(C(=O)N(Cc2ccccn2)CC2CCCO2)cc1 (centres undefined)	-1.39% (inactive)
Cc1nc2ccc(S(=O)(=O)NCC(=O)O)cc2s1	-0.41% (inactive)

SMILES	activation
O=C(NCC(=O)N1CCN(c2ccccc2O)CC1)c1ccc2ccccc2c1	6.1% (active)
O=S1(=O)c2c(cccc2N2CCSCC2)Oc2ccccc2CN1Cc1cn(Cc2ccc(F)cc2)nn1	-2.88% (inactive)
Cc1ccc(S(=O)(=O)N(C)C)cc1NC(=O)C(C)OC(=O)c1ccc2ccccc2n1 (centres undefined)	0.62% (inactive)
CCOC(=O)[C@]12CCCCC/C=C\1N(Cc1ccc(OC)cc1)C(=O)[C@H]2CC(=O)NCCCN1CCCC1=O	-0.09% (inactive)
O=C(N[C@H](Cc1ccccc1)C(=O)N1CCCN(Cc2cccs2)CC1)[C@H]1O[C@@H](n2ccc(=O)[nH]c2=O)[C@H](O)[C@@H]1O	-1.83% (inactive)
Cc1ccc(Cn2cc(COC(=O)N(C)Cc3ccccc3)nn2)cc1	-1.15% (inactive)
CC(NC(=O)COC(=O)c1ccc2ccccc2n1)c1ccccc1 (centres undefined)	2.13% (inactive)
CN1C(=O)C(Br)(Br)CC1c1cccnc1 (centres undefined)	0.36% (inactive)
NC(=O)c1c(NC(=O)c2ccccc2)sc2c1CCCC2	7.46% (active)
CC(C)CC(=O)Nc1ccc(Cc2ccncc2)cc1	0.36% (inactive)
Cn1cnc(C(F)(F)F)c1-c1ccc([N+](=O)[O-])cc1	-1.54% (inactive)
C=CCn1c(SCC(N)=O)nnc1-c1ccccc1OC	-0.44% (inactive)
CC[C@@H](CCC(=O)N(c1ccccc1)c1ccccc1)C1CC1	-2.66% (inactive)
Cc1c(Cl)cccc1NC(=O)Nc1ccc(C(=O)N2CCCC2)cc1	-1.91% (inactive)
COc1ccc(N2CCN(CCNS(=O)(=O)c3ccc(Cl)s3)CC2)cc1	0.26% (inactive)
CN(C)c1ccnc2sc(C(=O)c3ccccc3)c(N)c12	6.4% (active)
COc1cccc(-c2nc3cc(C)ccc3o2)c1	14.7% (active)
N/C(Cc1ccc([N+](=O)[O-])cc1)=N\OC(=O)COc1ccc2ccccc2c1	-2.58% (inactive)
Cc1ccc(S(=O)(=O)Nc2nc3ccccc3nc2N2CCc3ccccc3C2)cc1	6.92% (active)
CC(C)c1nc2cc(C(=O)NC(C)c3cnn(C)c3)ccc2o1 (centres undefined)	-1.66% (inactive)
